MCF10A rereplic = inducers of DNA re-replication in MCF 10A breast cells. Potency, µM (titrated, usually from 46.1 µM), for the others: top-dose activity, positive = re-replication, actives largely listed as activators. MCF 10A DNA re-replication, Hoechst nuclear intensity, 48 h. actives 2.9% (n = 350,000); note: % of control where 0% means no effect; nearly all actives have a fitted effect of over 50% in size
PINK1 expr mod = changes PINK1 expression; PINK1 immunofluorescence, high-content cytometry, 24 h; Potency, µM (series often up to 76.6 µM), for the others: at the top dose activation (PINK1 increase), usual class: activators; actives 0.2% (n = 410,000); active = well fitted activation curve with a large enough effect; inconclusive = small, poorly fitted or top-dose-only effect; cell line not stated here; note: % of control where 0% means no effect; nearly all actives have a fitted effect of over 65% in size
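Readout is PINK1 immunofluorescence, quantified alongside mitochondrial, cell and nuclear markers by laser-scanning microplate cytometry. Cells from a stable line were exposed to compound titrations (5 concentrations) for 24 hours, with CCCP controls.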
KB-V1 cytotox = KB-V1 MDR subline cytotoxicity; KB-V1 MDR cells viability, CellTiter-Glo, 72 h; Potency, µM (top dose mostly 46.1 µM), actives largely listed as cytotoxic; actives 3.4% (n = 400,000); AID 1347076; note: % is set by controls: 0 for no effect and ±100 for the full control effect; nearly all actives have a fitted effect of over 60% in size
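Following 72 h at 37 degrees C with compound, KB-V1 cell viability was read by CellTiter-Glo luminescence, medium being phenol-red-free DMEM plus 10% FBS; concentration-response parameters came from normalized, curve-fitted qHTS data.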
SW480 rereplic = induces DNA re-replication in SW480 colon adenocarcinoma cells | actives 1.8% (n = 340,000) | Potency, µM (series often up to 46.1 µM), inactives show at the top dose re-replication activation, actives largely listed as activators | SW480 DNA re-replication, Hoechst DNA content imaging, 48 h | AID 624297; note: % of control where 0% means no effect; nearly all actives have a fitted effect of over 55% in size
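First, 250 cells per well were seeded. Next, compound or vehicle (23 nL) was pinned in, plates sat 48 hr at 37 C. Finally Hoechst was added for 40 min before fluorescence scanning.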
TSG101-PTAP inh = blocks PTAP/TSG101 interaction to inhibit HIV-1 budding | Fluorescence polarization, FITC-PTAP peptide / Tsg101 binding | Potency, µM (series often up to 115 µM), for the others: top-dose activity change, negative = inhibition, usual class: inhibitors | Q99816 | 340,000 tested, under 10 active; active = well fitted inhibition curve with a large enough effect in the main read-out, with a control signal flat, not every such curve was filed as active; inconclusive = small, poorly fitted or top-dose-only effect, or effect the other way, or a change in a side signal; inactive = no such curve, though single readings can be large or run the other way; note: % of control where 0% means no effect
Target sequence (Q99816 whole entry, looked up): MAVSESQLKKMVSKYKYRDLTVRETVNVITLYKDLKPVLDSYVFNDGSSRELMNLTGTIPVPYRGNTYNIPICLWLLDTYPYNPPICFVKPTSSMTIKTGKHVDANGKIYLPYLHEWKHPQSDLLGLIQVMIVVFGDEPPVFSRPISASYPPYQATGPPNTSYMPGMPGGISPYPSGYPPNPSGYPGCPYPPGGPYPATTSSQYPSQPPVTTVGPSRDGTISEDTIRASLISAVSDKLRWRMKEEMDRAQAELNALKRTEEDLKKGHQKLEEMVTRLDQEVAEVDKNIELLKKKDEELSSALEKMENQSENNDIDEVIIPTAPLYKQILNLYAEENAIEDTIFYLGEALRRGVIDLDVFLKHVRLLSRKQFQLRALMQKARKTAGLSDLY
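Fluorescence polarization binding of Tsg101 binding domain (10 uM final) to FITC-labeled PTAP peptide (50 nM final) in HEPES pH 7.5 buffer with NaCl, Tween 20, EDTA, TCEP. Compounds added before peptide; binding 20 min at RT.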
KB-3-1 cytotox = kills parental KB-3-1 adenocarcinoma cells. KB-3-1 viability, CellTiter-Glo ATP luminescence, 72 h. Potency, µM (highest dose often 46.1 µM), most hits filed as cytotoxic. actives 1.4% (n = 400,000). AID 1347075; note: % is set by controls: 0 for no effect and ±100 for the full control effect; nearly all actives have a fitted effect of over 60% in size
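Parental KB-3-1 viability, qHTS format: 72 h compound exposure, 37 °C; CellTiter-Glo; media-only wells and DMSO plates as controls; concentration-effect fits on corrected data.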
An asterisk follows results filed as active; i = inactive; ? = inconclusive; . = no result given; ! = not active in a repeat; [ ] = dose if it differs, or a comment. This is a sample that favours compounds with a hit; in the whole collection about 6.8% have one here. Unless noted, calls come from the whole dose curve; as a rule, active = well fitted curve in the direction sought with a large enough effect; inconclusive = small, poorly fitted or top-dose-only effect, or another doubt; inactive = no such curve, though single readings can be large; an effect the other way counts as inactive or inconclusive. Potency is the fitted concentration of half-maximal effect.

SMILES | MCF10A rereplic | PINK1 expr mod | KB-V1 cytotox | SW480 rereplic | TSG101-PTAP inh | KB-3-1 cytotox
S=C(Nc1ccc(Cl)cc1)c1nc2ccccc2[nH]1 | ? | 6% | 5.2µM* | . | -2% | ?
COc1ccc(CNCCC(c2ccc(F)cc2)c2ccc(OC(C)C)cc2)cc1OC (stereo not drawn) | ? | -1% | ? | ? | 0% | ?
CCC(Sc1nc2c(sc3ccccc32)c(=O)n1CCc1ccc(OC)c(OC)c1)C(=O)N(CC)CC (stereo not drawn) | . | 4% | i | . | . | i
O=C(N/N=C/c1cccs1)c1cc(-c2ccncc2)nc2ccccc12 | ? | 9% | 1.8µM* | ? | -2% | ?
COc1cccc(C(=O)Nc2cccc(-c3cn4c(C)csc4n3)c2)c1OC | . | -4% | i | . | . | i
CCN(CC)CCNc1ccc(CO)c2sc3ccccc3c(=O)c12 | ? | -1% | ? | ? | 2% | 16µM*
Cc1ccc(Cn2c(NCCc3ccccc3)nc3c2c(=O)n(C)c(=O)n3C)cc1 | 12% | -3%[38.3 µM] | ? | 0% | -9% | ?
Cc1cc(C)n2nc(C(=O)NCC3Cc4cccc(-c5ccc(S(C)(=O)=O)cc5)c4O3)cc2n1 (stereo not drawn) | . | 2% | . | . | . | .
CCn1c(C)nc2cc(-c3nc4n(n3)Cc3ccccc3-4)ccc21 | 17% | 2% | ? | -14% | -10% | 5.8µM*
Cc1ccc2c(c1)-c1c(ssc1=S)C(C)(C)N2C(=O)c1ccco1 | 15% | 0%[38.3 µM] | i | ? | -5% | i
CCN(CCCNC(=O)C1CCC(=O)N1Cc1ccccc1Cl)c1cccc(C)c1 (stereo not drawn) | 3% | 1% | 6.5µM* | 3% | 1% | i
COCCCNC(=O)c1c(N)n(/N=C/c2ccccn2)c2nc3ccccc3nc12 | ? | 2% | 5.2µM* | ? | 0% | i
Cn1c(=O)c2cc(NC(=O)Cc3ccccc3F)ccc2n1C/C=C/c1ccccc1 | . | 3% | i | . | . | i
Cc1ccc(S(=O)(=O)N2CCN(C(=O)COC(=O)C3CCC3)CC2)cc1 | -1% | 0% | i | 6.5µM* | -3% | i
CC(OC(=O)C1CCCCC1)c1nc2ccccc2[nH]1 (stereo not drawn) | -1% | 6% | 21µM* | -8% | 0% | i
O=C(NCc1ccccc1F)c1ccc(CN2CC(=O)N3CCCCC3C2=O)cc1 (stereo not drawn) | . | 0% | . | . | . | .
N#Cc1c(SCC(=O)Nc2nc3ccccc3s2)sc2c(O)cc(=O)[nH]c12 | ? | 1% | i | 18µM* | -4% | i
CN(C)CCCNC(=S)NCCNc1nc2cc3c(cc2cc1C#N)OCO3 | 21µM* | -1% | i | 15µM* | -1% | i
COC(=O)c1cnn(-c2ccc(C(=O)Nc3ccc(C(C)=O)cc3)cc2)c1N | . | 1% | i | . | . | i
O=C(Nc1ccc(S(=O)(=O)N2CCCC2)cc1)c1cc(=O)c2ccccc2o1 | -2% | -1% | i | -10% | 1% | i
C[C@](N)(Cc1ccc(O)c(O)c1)C(=O)O | -54% | 0% | i | 2.8µM*! | 0% | i
COc1ccc(NC(=O)CN(C)C(=O)c2ccc3ccccc3c2)cc1 | -4% | 0% | i | 4% | 0% | i
O=C(NCc1cccnc1)c1nn(-c2ccc(Cl)cc2)nc1CO | . | 0% | . | . | . | .
COc1ccc(N2CCN(C(=O)c3ccc(S(=O)(=O)N4CCOCC4)cc3)CC2)cc1 | 4% | -4%[38.3 µM] | 16µM* | -1% | . | i
COc1ccccc1-c1nnc(SC/C(O)=C(\C#N)c2nc3ccccc3[nH]2)n1C1CCCCC1 | ? | 4% | i | -704% | -2% | i
SMILES | MCF10A rereplic | PINK1 expr mod | KB-V1 cytotox | SW480 rereplic | TSG101-PTAP inh | KB-3-1 cytotox
S=C(NCc1cccc(Cl)c1)NC1CCCCC1 | ? | 2% | 18µM* | -17% | -2% | ?
CCOc1cccc(-c2nn3c(-c4ccco4)nnc3s2)c1 | 9% | 14% | 9.2µM* | -2% | -1% | ?
Cc1cnc(-n2ncc(C(=O)NCCc3ccccn3)c2C)nc1-c1ccc(F)cc1 | . | -1% | . | . | . | .
CCOC(=O)CSc1nc2ccccc2c(=O)n1CCN1CCOCC1 | -2% | -2%[38.3 µM] | 13µM* | -1% | -2% | i
CCC12CC1(C(=O)OC)C(=O)N1CCc3c([nH]c4ccccc34)C12 (stereo not drawn) | . | 4% | i | . | . | i
CC1CC(C)CN(C(=O)Cn2c(-c3nonc3N)nc3ccccc32)C1 (stereo not drawn) | -1% | 0% | i | 2% | -5% | i
CC(C)CCNC(=O)c1ccc(Cn2c(=O)c3cccn3c3cccnc32)cc1 | . | 3% | . | . | . | .
COCCNC(=O)CSc1nc2ccccc2c2nc(C)nn12 | -3% | 1% | i | -14% | -10% | i
CC(=O)c1ccc(NC(=O)CSc2ccc3nnc(CCNS(=O)(=O)c4ccc(C)cc4)n3n2)cc1 | . | 2% | i | . | . | i
Cc1ccc(C)c(NC(=O)CCCn2nc(C)c3sc4ccccc4c3c2=O)c1 | . | 4% | ? | . | . | i
CCOC(=O)CSc1nc2ccccc2n1CC(=O)N1CCN(c2ccccc2)CC1 | -4% | -6%[38.3 µM] | 7.3µM* | -2% | . | i
CC(=O)c1cccc(NC(=O)CSc2nc(=O)n(Cc3ccco3)c3c2CCC3)c1 | . | -1% | i | . | . | i
Cc1cnc(-n2ncc(C(=O)NCCN3CCOCC3)c2C2CC2)nc1-c1cccs1 | . | 1% | . | . | . | .
O=C(Nc1cccc(N2CCC(NCc3cnn(-c4ccccc4)n3)CC2)c1)c1cccnc1 | . | -1% | . | . | . | .
O=C(NCCCN1CCOCC1)c1ccc(/C=C2\Oc3ccccc3N(Cc3ccccc3F)C2=O)cc1 | 5.2µM* | -1% | i | ? | -3% | i
COc1ccccc1-c1ncn(Cc2cccc(-c3ccccc3)c2)c1CC(C)C | . | 1% | 16µM* | . | . | ?
CCOC(=O)C(=Cc1ccc(-n2ccnc2)cc1)C(=O)OCC | 2.6µM* | -4% | ? | 6.5µM* | 1% | 21µM*
O=C(Nc1ccc(F)c(Cl)c1)C1CCCCC1 | -5% | 6% | i | -1% | 0% | i
Cc1nc2oc3c(NCc4ccccn4)ncnc3c2c2c1COC(C)(C)C2 | 5% | -1%[38.3 µM] | 2.1µM* | 3% | -8% | ?
O=C(CCc1nc(-c2ccccc2F)no1)NC1CCCCCC1 | 7% | -2% | 16µM* | -6% | -2% | ?
CCCN(Cc1cccs1)C(=O)Nc1ccc(F)c(Cl)c1 | . | 0% | i | . | . | i
c1cc(-c2cc3cc(N4CCOCC4)ccc3o2)cs1 | -40% | 7% | i | -21% | 0% | i
